In ChEMBL document CHEMBL1961873, “Compounds: GSK PKIS; Assays: Nanosyn kinase panel” (2012):

Columns and labels:
[1] = target: Sphingosine kinase 1 (Homo sapiens) (UniProt Q9NYA1); conditions: at 1 µM;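 further: mean SPHK1 inhibition value reported from the GSK PKIS kinase panel screen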
[2] = target: T1, Sphingosine kinase 2 (Homo sapiens) (UniProt Q9NRA0); conditions: at 0.1 µM
T1 sequence (whole entry): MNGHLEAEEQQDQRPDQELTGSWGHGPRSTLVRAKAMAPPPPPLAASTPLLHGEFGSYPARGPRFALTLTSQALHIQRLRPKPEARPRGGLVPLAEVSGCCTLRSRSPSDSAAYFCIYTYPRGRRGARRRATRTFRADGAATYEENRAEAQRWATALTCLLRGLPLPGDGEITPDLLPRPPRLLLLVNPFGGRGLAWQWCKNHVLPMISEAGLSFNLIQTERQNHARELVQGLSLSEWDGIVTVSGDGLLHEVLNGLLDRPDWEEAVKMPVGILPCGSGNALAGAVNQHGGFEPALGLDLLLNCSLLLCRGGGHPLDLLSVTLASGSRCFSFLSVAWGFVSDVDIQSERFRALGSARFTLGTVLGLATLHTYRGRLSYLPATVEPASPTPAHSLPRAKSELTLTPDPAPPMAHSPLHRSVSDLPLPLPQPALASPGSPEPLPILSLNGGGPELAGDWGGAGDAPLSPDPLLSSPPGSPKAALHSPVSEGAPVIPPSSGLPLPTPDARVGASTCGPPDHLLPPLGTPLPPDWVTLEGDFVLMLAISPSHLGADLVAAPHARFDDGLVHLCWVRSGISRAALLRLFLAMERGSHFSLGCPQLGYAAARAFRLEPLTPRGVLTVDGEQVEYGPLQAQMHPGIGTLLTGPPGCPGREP

[3] = target: T1, Sphingosine kinase 2 (Homo sapiens); conditions: at 1 µM
[4] = target: Casein kinase II subunit alpha (Homo sapiens) (UniProt P68400); conditions: at 0.1 µM
[5] = target: Casein kinase II subunit alpha (Homo sapiens) (UniProt P68400); conditions: at 1 µM
[6] = target: T2, Inhibitor of nuclear factor kappa-B kinase subunit alpha (Homo sapiens) (UniProt O15111); conditions: at 0.1 µM
T2 sequence (whole entry): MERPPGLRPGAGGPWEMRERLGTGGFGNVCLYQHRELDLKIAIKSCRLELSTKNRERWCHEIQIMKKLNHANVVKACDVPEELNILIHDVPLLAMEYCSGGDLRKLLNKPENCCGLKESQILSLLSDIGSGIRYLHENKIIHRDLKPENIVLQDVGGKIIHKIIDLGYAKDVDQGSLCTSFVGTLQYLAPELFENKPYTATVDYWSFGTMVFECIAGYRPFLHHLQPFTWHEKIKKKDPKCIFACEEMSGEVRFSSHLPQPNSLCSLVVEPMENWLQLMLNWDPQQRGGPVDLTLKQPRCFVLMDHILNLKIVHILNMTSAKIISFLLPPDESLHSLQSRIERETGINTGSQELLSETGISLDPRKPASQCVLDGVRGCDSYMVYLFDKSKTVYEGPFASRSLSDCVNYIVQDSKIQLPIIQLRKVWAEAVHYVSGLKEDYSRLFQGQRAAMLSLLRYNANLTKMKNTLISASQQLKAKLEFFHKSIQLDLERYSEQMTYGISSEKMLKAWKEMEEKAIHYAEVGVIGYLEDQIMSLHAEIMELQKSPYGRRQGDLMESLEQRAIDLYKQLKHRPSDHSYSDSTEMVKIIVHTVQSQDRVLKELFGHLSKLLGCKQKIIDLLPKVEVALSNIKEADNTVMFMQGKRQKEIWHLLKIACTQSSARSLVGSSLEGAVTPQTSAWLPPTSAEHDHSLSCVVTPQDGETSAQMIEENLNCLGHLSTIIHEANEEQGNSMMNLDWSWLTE

[7] = target: T2, Inhibitor of nuclear factor kappa-B kinase subunit alpha (Homo sapiens); conditions: at 1 µM
[8] = target: T3, Inhibitor of nuclear factor kappa-B kinase subunit beta (Homo sapiens) (UniProt O14920); conditions: at 0.1 µM
T3 sequence (whole entry): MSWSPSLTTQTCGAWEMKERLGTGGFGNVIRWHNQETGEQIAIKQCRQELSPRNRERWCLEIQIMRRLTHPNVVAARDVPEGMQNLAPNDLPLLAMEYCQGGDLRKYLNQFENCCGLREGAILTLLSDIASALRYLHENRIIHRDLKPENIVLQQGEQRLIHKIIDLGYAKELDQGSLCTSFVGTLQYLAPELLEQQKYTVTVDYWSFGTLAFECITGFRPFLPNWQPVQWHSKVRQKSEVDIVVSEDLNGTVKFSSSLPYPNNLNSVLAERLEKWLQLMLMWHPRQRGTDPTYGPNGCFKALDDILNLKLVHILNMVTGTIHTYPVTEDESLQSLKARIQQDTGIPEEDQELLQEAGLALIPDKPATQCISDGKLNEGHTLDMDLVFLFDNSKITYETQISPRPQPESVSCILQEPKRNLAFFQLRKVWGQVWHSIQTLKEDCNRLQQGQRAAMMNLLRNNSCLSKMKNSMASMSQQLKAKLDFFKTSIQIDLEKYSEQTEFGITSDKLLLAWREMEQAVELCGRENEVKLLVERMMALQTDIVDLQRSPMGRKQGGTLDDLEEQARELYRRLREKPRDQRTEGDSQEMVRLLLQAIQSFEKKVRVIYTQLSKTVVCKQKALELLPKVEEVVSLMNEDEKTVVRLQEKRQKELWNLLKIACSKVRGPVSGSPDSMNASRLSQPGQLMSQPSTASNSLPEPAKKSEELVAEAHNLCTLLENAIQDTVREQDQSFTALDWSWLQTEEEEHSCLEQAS

[9] = target: T3, Inhibitor of nuclear factor kappa-B kinase subunit beta (Homo sapiens); conditions: at 1 µM
[10] = target: T4, Inhibitor of nuclear factor kappa-B kinase subunit epsilon (Homo sapiens) (UniProt Q14164); conditions: at 0.1 µM;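 further: mean inhibition of IKKε reported, from the GSK PKIS dataset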
T4 sequence (whole entry): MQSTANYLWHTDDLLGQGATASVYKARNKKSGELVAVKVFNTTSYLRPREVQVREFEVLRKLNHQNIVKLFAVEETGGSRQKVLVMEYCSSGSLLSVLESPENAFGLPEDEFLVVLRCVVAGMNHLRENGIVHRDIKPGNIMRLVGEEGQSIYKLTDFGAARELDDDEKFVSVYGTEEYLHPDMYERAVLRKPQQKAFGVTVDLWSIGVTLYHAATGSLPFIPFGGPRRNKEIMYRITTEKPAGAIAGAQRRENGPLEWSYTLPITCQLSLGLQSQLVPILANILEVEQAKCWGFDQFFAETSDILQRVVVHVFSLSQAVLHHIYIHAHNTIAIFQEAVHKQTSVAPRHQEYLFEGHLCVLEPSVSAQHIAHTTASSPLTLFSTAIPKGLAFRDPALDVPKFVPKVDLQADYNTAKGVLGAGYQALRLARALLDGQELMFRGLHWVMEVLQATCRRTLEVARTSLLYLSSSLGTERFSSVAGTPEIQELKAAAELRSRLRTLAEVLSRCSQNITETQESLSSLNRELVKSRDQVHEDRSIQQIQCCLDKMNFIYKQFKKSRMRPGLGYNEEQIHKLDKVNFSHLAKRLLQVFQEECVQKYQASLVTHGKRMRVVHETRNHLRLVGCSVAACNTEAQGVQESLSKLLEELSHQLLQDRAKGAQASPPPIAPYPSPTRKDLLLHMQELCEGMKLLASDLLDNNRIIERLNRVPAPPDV

Casein kinase II subunit alpha (Homo sapiens), sequence (P68400 whole entry, looked up): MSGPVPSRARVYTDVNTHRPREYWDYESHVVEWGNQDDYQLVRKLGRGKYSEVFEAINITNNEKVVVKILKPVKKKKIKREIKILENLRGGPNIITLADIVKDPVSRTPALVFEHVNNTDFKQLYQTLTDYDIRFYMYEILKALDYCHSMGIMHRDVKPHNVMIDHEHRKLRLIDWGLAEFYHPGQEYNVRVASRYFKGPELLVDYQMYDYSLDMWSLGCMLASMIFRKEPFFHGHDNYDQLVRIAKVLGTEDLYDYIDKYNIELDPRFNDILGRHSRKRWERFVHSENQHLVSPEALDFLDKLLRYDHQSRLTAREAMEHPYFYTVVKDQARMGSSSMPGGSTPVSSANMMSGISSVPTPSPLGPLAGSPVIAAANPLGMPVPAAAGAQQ
Sphingosine kinase 1 (Homo sapiens), sequence (Q9NYA1 whole entry): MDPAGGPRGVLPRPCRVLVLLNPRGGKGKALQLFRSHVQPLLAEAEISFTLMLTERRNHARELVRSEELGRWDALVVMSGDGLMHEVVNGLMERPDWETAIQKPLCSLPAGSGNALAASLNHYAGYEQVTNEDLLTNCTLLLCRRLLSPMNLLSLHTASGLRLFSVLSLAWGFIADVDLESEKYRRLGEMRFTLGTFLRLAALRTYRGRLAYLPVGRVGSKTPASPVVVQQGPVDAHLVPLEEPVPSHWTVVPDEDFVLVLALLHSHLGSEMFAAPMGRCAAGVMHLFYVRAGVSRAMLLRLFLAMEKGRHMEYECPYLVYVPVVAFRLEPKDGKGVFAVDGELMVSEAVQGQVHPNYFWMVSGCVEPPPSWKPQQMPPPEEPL

| Structure (SMILES) | inhibition [1] [%] | inhibition [2] [%] | inhibition [3] [%] | inhibition [4] [%] | inhibition [5] [%] | inhibition [6] [%] | inhibition [7] [%] | inhibition [8] [%] | inhibition [9] [%] | inhibition [10] [%] |
| --- | --- | --- | --- | --- | --- | --- | --- | --- | --- | --- |
| NC(=O)c1sc(-n2cnc3cc(C(F)(F)F)ccc32)cc1OCc1ccccc1Br | 0.07 | -0.95 | 0 | -1.01 | 2.21 | 2.77 | 2.85 | 3.87 | 2.52 | 3.08 |
| Cc1cc(-c2ccco2)cc(C)c1/C=C/c1cncc(-c2nn[nH]n2)c1 | -1.08 | -0.36 | 1.61 | 1.49 | 3.8 | -1.31 | 2.26 | 3.61 | 2.75 | 4.22 |
| NS(=O)(=O)c1ccc(N/C=C2\C(=O)Nc3ccc4ncsc4c32)cc1 | 0.02 | -1.02 | -0.93 | 7.56 | 28 | 2.29 | 14.3 | 8.87 | 13.1 | 13.3 |
| COc1cccc(-n2ncc3c(N/N=C/c4ccncc4)ncnc32)c1 | -2.79 | -0.91 | -0.32 | 18.2 | 59.7 | 1.55 | 1.71 | 4.82 | 4.07 | 5.23 |
| CCn1c(-c2nonc2N)nc2c(C#CC(C)(C)O)ncc(OC[C@@H]3CCCN3)c21 | 1.85 | 1.65 | 0 | 13.9 | -1.67 | 7.49 | -0.05 | 4.75 | 4.4 | 89.6 |
| NS(=O)(=O)c1ccc(-c2ccc3c(NC(=O)C4CC4)n[nH]c3c2)cc1 | -1.21 | 0.08 | -0.22 | 1.12 | 1.51 | 2.81 | 3 | 3.94 | 3.28 | -0.78 |
| COc1cc(C=NNc2ncnc3c2cnn3Cc2ccccc2)ccc1O | -3.17 | 2.14 | 0.11 | -0.94 | 13.8 | -2.85 | -2.41 | -2.63 | -2.75 | -4.31 |
| COc1cccc(COc2cc(-n3cnc4ccccc43)sc2C(N)=O)c1 | -1.55 | -0.24 | -0.85 | 11.6 | -0.53 | 9.44 | 7.88 | -0.21 | -0.64 | -2.28 |
| CCn1c(-c2nonc2N)nc2c(C#CC(C)(C)O)nc(O[C@@H](CN)c3ccccc3)cc21 | -0.99 | -0.06 | -0.62 | -0.87 | 3.9 | -6.57 | -2.27 | -1.36 | -3.23 | 88.3 |
| CCn1c(-c2nonc2N)nc2c(C#CC(C)(C)O)ncc(OCC3CCNCC3)c21 | 0.24 | 1.73 | -2.73 | 4.56 | 12.8 | 7.05 | 7.37 | 4.88 | 4.77 | 90.3 |
| CCn1c(-c2nonc2N)nc2c(C#CCN)ncc(OCCCN)c21 | -2.44 | 0.6 | -1.33 | -1.18 | 10.1 | -6.76 | -0.57 | -4.65 | 0.63 | 0.53 |
| Nc1nonc1-c1nc2cnccc2n1C1CCCCC1 | 0.54 | 1.2 | 0.21 | -0.44 | 4.16 | -6.64 | -2.66 | -2.5 | -5.78 | -0.73 |
| Fc1ccc(-c2ncn(C3CCNCC3)c2-c2ccnc(Oc3ccccc3)n2)cc1 | -1.73 | 1.51 | 1.09 | 6.73 | 1.68 | -3.14 | 1.08 | 4.13 | 3.12 | 2.6 |
| COc1cc2c(cc1Nc1nc(Nc3ccsc3C(N)=O)c3cc[nH]c3n1)N(C(=O)CN(C)C)CCC2 | 0.45 | 4.92 | -0.26 | 8.25 | 37.7 | -7.1 | -1.3 | 2.95 | -1.2 | -5.2 |
